Data on nine compounds can be found in PubChem BioAssay (Tox21).

Experiment [1] can be described thus: Nuclear factor erythroid 2-related factor 2/antioxidant responsive element (Nrf2/ARE) small molecule agonists: qHTS cell viability counter screen in human keratinocytes (AID 1919968; active = well fitted curve in the direction sought with a large enough effect in the repeat runs; an effect the other way counts as inactive or inconclusive; also: nearly all actives have a fitted effect of over 55% in size; also: potency is read from the fitted curve at half-maximal effect). The essentials: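 Cytotoxicity was multiplexed with the Nrf2/ARE luciferase assay in the same wells. Stably transfected HaCaT keratinocytes were treated with test compounds for 23 h at 37 C. Cell viability was then measured by CellTiter-Fluor fluorescence.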
(In general: In qHTS, concentration-response curves come from the screen itself.)

Experiment [2] concerns the target KiSS-1 receptor (Homo sapiens) (UniProt Q969F8). As to the kind of experiment: Human kisspeptin (KISS1R) small molecule agonists, calcium flux assay in KISS1R-HEK293 cells (AID 1920064; active = well fitted curve in the direction sought with a large enough effect in the repeat runs; an effect the other way counts as inactive or inconclusive). Summed up: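 Agonist activity is monitored as intracellular calcium rise in engineered HEK293 cells carrying human KISS1R. Cells are dye-loaded for 1 h at 37 C before compound addition, and fluorescence is recorded for 3 min.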
For orientation: A change in cytosolic calcium serves as a functional read-out for many receptors and channels.

Experiment [3] can be described thus: G protein-coupled receptor (GPCR) small molecule agonists, calcium flux assay: HEK293 wild type cell line counter screen (AID 1920065). Summed up:
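Seed cells, incubate 18 h (37 C, 5% CO2); add calcium dye, 1 h at 37 C; pin-transfer compounds, ATP control or DMSO; read fluorescence 480/540 nm each second for 3 min.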

Experiment [4] can be described thus: p53 small molecule agonists, cell-based qHTS assay with human liver microsomes: qHTS cell viability counter screen (AID 1963579). Also: nearly all actives have a fitted effect of over 45% in size. The essentials:
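Tox21 library compounds, delivered from DMSO stocks, were tested on p53RE-bla cells together with 0.5 mg/mL human liver microsomes and 0.5 mg/mL NADPH (final) over 16 h at 37 C; CellTiter-Glo luminescence served as the cytotoxicity measure.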

Experiment [5] is described as follows: p53 small molecule agonists, cell-based qHTS assay with rat liver microsomes: qHTS cell viability counter screen (AID 1963580). Also: nearly all actives have a fitted effect of over 45% in size. The essentials: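 Counter screen for cytotoxicity under metabolic activation: rat liver microsomes and NADPH, 0.5 mg/mL final each, added with compounds to p53RE-bla HCT-116 cells; 16 h at 37 C, then ATP luminescence read.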
The nature of experiment [6]: p53 small molecule agonists, cell-based qHTS assay: qHTS cell viability counter screen (AID 1963581). Also: nearly all actives have a fitted effect of over 45% in size. Summed up: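 Viability was counter-screened in parallel with the p53 agonist reporter by measuring intracellular ATP luminescence in the same HCT-116 p53RE-bla wells after 16 h compound treatment at 37 C.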
Experiment [7] addresses 5-hydroxytryptamine receptor 2A (Homo sapiens) (UniProt P28223). In words: 5-hydroxytryptamine receptor 2A (HTR2A) small molecule antagonists, cell-based qHTS assay (AID 1963586). Also: nearly all actives have a fitted effect of over 45% in size. The essentials: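 CHO cells stably expressing human HTR2A were plated for 18 h at 37 C, then loaded with calcium dye for 1 h. Compounds were preincubated 5 min at room temperature before DOI (4 nM solution) was added. Kinetic fluorescence was read for 3 min.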

For experiment [8] the target is unchanged. As to the kind of experiment: 5-hydroxytryptamine receptor 2A (HTR2A) small molecule agonists, cell-based qHTS assay (AID 1963587). Also: nearly all actives have a fitted effect of over 30% in size. Summed up:
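HTR2A-CHO cells, plated 18 h at 37 C/5% CO2, dye-loaded 1 h at 37 C; compounds in DMSO added by pin tool (agonist mode). Intracellular calcium flux read as kinetic fluorescence on FDSS over 2 min at 1 s intervals.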

For experiment [9], the target named is Muscarinic acetylcholine receptor M1 (Homo sapiens) (UniProt P11229). In words: Cholinergic receptor muscarinic 1 (CHRM1) small molecule antagonists, cell-based qHTS assay (AID 1963588). Also: nearly all actives have a fitted effect of over 40% in size. The essentials:
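Compounds were tested at 15 concentrations in three independent runs. Dye-loaded CHRM1-CHO cells were exposed 5 min at room temperature before stimulation by acetylcholine added at 50nM. Intracellular calcium was read kinetically on FDSS for 3 min.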

Experiment [10] can be described thus: cAMP Responsive Elements (CRE) small molecule agonists, cell-based qHTS assay (AID 1963590). Summed up:
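Cells carrying a CRE-driven beta-lactamase reporter (HEK 293T) are seeded, incubated overnight (18 h), and treated with test compounds for 3 h at 37 C; reporter activity is then detected with a FRET substrate after 2 h at room temperature.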

Experiment [11] is described as follows: cAMP Responsive Elements (CRE) small molecule antagonists, cell-based qHTS assay (AID 1963591; active = well fitted inhibition curve with a large enough effect in the signal ratio in the repeat runs, not every such curve was filed as active; the % refers to the signal ratio). The essentials:
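Cells (CRE-bla HEK 293T, DMEM with 10% dialyzed FBS and 25 mM HEPES) are seeded and incubated 18 h. Compounds are added with NKH477 agonist at 0.25 uM final for 3 h, then FRET substrate for 2 h.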

Experiment [12] has as its target Beta-2 adrenergic receptor (Homo sapiens) (UniProt P07550). As to the kind of experiment: Adrenergic beta2 receptor (ADRB2) small molecule antagonists, cell-based qHTS assay (AID 1963592). Also: series mostly up to about 92 µM; nearly all actives have a fitted effect of over 50% in size. Summed up:
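Assay format: CHO-ADRB2 cells, 18-20hr seeding at 37C/5% CO2, then compound plus 1nM isoproterenol agonist mix for 0.5hr RT. Homogeneous time-resolved fluorescence cAMP detection after 1hr, expressed as 665/615 nm ratio.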

The target of experiment [13] is D(2) dopamine receptor (Homo sapiens) (UniProt P14416). As to the kind of experiment: Dopamine D2 receptor (DRD2) small molecule antagonists, cell-based qHTS assay (AID 1963595; active = well fitted inhibition curve with a large enough effect in the signal ratio in the repeat runs, with a control signal flat; the % refers to the signal ratio). Summed up: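 HTRF cAMP read-out at 665 and 620 nm emission (340 nm excitation). Antagonist mode: compounds were tested against 12 nM quinpirole in DRD2-HEK293 cells, with 200 nM NKH477 raising cAMP and 0.1 mM Ro20-1724 blocking its breakdown.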
Chain of D(2) dopamine receptor (Homo sapiens) (P14416 whole entry, looked up): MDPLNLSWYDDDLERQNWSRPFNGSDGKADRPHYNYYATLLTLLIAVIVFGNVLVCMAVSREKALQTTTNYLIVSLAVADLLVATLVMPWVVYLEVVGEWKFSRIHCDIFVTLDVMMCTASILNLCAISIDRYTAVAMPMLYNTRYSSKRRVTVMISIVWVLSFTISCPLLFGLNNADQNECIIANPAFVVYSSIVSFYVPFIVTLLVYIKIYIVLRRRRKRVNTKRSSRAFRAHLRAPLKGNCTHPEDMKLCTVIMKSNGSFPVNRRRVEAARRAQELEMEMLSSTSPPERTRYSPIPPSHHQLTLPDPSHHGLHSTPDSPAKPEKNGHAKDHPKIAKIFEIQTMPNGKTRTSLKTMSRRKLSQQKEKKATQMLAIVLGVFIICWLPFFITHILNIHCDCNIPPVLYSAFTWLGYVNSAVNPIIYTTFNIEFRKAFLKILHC

The nature of experiment [14]: p53 small molecule agonists, cell-based qHTS assay with human liver microsomes (AID 1963577).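 Also: p53 response element beta-lactamase reporter cells with liver microsomes plus NADPH.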 The essentials:
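Metabolically competent format: test substances, human liver microsomes and NADPH (both 0.5 mg/mL final) incubated with p53RE-bla cells 16 h at 37 C. Beta-lactamase reporter signal then quantified by fluorescence.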

Experiment [15] in a line: p53 small molecule agonists, cell-based qHTS assay with rat liver microsomes (AID 1963578). Summed up:
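Each plate received p53RE-bla cells, then compound, then rat liver microsomes and NADPH (both 0.5 mg/mL final). Plates were held 16 h at 37 C, and beta-lactamase activity was detected with LiveBLAzer over 2 h.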

Experiment [16] can be described thus: p53 small molecule agonists, cell-based qHTS assay (AID 1963582; active = well fitted activation curve with a large enough effect in the signal ratio in the repeat runs, not every such curve was filed as active; the % refers to the signal ratio). Summed up:
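Cells carrying a p53-responsive bla reporter are treated with test compounds for 16 h at 37 C; beta-lactamase activity is then detected with LiveBLAzer B/G FRET substrate after 2 h at room temperature.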

Experiment [17] has as its target Muscarinic acetylcholine receptor M1 (Homo sapiens) (UniProt P11229). In words: Cholinergic receptor muscarinic 1 (CHRM1) small molecule agonists, cell-based qHTS assay (AID 1963589). Also: nearly all actives have a fitted effect of over 35% in size. Summed up: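 Cells were plated and incubated 18 h at 37 C/5% CO2, loaded with calcium dye for 1 h at 37 C, then treated with compounds in DMSO. Fluorescence was recorded kinetically at 1 sec intervals.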

For experiment [18], the target named is D(2) dopamine receptor (Homo sapiens) (UniProt P14416). As to the kind of experiment: Dopamine D2 receptor (DRD2) small molecule agonists, cell-based qHTS assay (AID 1963594). Also: nearly all actives have a fitted effect of over 35% in size. The essentials:
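HEK293 cells stably expressing DRD2 were cultured 24 h at 37 C, then given Ro20-1724 (0.1 mM final) and compounds for 10 min at room temperature. NKH477 (200nM) was then added for 30 min. cAMP was read by HTRF.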

SMILES strings stand for the structures. Results filed as inconclusive are left out. The source made the active and inactive calls. Unless noted, calls follow the shape of the full dose curve.

Chain of 5-hydroxytryptamine receptor 2A (Homo sapiens) (P28223 whole entry, looked up): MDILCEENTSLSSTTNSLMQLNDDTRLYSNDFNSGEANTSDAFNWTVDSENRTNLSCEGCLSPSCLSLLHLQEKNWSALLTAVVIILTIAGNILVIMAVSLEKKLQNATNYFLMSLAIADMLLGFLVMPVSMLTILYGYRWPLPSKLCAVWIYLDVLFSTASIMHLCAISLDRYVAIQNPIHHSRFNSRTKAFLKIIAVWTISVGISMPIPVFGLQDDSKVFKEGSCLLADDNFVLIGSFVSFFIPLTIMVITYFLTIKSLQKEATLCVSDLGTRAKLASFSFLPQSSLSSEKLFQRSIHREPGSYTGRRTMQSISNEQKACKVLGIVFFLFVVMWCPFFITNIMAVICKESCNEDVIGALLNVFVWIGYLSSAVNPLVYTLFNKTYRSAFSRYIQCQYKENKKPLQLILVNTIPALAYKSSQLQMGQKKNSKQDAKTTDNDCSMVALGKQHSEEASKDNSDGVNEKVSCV
Chain of Beta-2 adrenergic receptor (Homo sapiens) (P07550 whole entry, looked up): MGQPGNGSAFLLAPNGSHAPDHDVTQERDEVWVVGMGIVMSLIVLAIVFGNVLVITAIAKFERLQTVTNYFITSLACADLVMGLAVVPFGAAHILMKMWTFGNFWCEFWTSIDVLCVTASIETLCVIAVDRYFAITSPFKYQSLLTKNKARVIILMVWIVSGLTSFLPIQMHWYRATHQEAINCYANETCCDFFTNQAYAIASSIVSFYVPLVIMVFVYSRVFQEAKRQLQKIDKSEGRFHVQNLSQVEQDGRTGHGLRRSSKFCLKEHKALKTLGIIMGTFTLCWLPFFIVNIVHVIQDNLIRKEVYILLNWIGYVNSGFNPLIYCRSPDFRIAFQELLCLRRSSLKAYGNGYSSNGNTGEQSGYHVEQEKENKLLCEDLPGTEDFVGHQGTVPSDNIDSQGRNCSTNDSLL
Chain of KiSS-1 receptor (Homo sapiens) (Q969F8 whole entry, looked up): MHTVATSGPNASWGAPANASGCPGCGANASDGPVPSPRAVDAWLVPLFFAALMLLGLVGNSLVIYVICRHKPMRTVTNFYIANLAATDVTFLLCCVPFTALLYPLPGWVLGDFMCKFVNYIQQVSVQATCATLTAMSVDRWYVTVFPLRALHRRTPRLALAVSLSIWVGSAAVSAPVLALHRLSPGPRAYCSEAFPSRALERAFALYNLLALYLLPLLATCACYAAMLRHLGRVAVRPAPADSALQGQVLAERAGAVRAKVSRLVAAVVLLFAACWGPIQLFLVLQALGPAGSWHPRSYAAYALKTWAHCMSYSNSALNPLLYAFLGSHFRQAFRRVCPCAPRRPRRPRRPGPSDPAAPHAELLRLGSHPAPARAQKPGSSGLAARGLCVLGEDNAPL
Chain of Muscarinic acetylcholine receptor M1 (Homo sapiens) (P11229 whole entry, looked up): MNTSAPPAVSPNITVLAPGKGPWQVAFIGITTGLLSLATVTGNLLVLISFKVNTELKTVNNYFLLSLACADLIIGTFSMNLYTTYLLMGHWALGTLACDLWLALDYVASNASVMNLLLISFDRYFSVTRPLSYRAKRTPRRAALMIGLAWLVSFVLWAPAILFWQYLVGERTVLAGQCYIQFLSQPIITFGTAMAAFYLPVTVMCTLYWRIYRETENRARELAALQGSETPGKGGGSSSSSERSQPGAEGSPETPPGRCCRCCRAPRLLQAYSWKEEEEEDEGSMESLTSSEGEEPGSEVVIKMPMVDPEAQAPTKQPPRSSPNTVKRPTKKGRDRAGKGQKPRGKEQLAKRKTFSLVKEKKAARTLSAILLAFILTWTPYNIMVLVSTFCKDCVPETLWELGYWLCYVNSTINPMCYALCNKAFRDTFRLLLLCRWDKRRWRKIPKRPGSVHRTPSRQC

Regarding `CSc1ccc(C=O)cc1`, the Potency entry in experiment [1], in [2], in experiment [3], in experiment [4], in experiment [5] and in experiment [6] was “inactive” each time. In addition, the Potency entry in experiment [7], in [8], in experiment [9], in experiment [10], in experiment [11] and in [12] was “inactive” throughout. Also, in [13], the Potency result was “inactive”.

For the compound `C[C@@H](N)C(=O)O`, the Potency entry in experiment [1], in [2], in [3], in [14], in experiment [15] and in experiment [4] was “inactive” throughout. The Potency entry in [5], in experiment [6], in experiment [16], in [7], in experiment [9] and in experiment [17] was “inactive” throughout. Moreover, the Potency entry in [10], in [11], in [12], in experiment [18] and in experiment [13] was “inactive” throughout.

As to `CC(=O)N1CCN(c2ccc(OC[C@H]3CO[C@](Cn4ccnc4)(c4ccc(Cl)cc4Cl)O3)cc2)CC1`, the Potency in experiment [1] is 54.5 µM (active). Also, the Potency entry in experiment [2], in experiment [3], in experiment [15] and in experiment [12] was “inactive” in each case.

As to `O=C(O)CNC(=O)c1ccccc1`, the Potency result in [1], in experiment [2], in experiment [3], in experiment [4], in experiment [5] and in [6] was “inactive” throughout. In addition, the Potency entry in experiment [8], in [9], in experiment [17], in experiment [10], in experiment [11] and in experiment [18] was “inactive” each time. Also, the Potency result in experiment [13] was “inactive”.

With `C=C(C)C(=O)OCCOCCOCCOCCOC(=O)C(=C)C`, the Potency result in [1], in experiment [2], in experiment [3], in [14], in [15] and in [4] was “inactive” in each case. The Potency result in experiment [5], in [6], in experiment [16], in experiment [7], in [8] and in [9] was “inactive” in each case. In addition, the Potency entry in experiment [12] and in experiment [18] was “inactive” in each case.

Regarding `CC1(C)CCC[C@]2(C)[C@H]3CC(=O)O[C@]3(C)CC[C@@H]12`, the Potency result in experiment [1], in [2], in experiment [3], in [14], in experiment [15] and in experiment [4] was “inactive” each time. Moreover, the Potency result in experiment [5], in experiment [6], in experiment [16], in [7], in experiment [17] and in [12] was “inactive” throughout. In addition, the Potency entry in experiment [18] was “inactive”.

Regarding `CCCCc1cc2ccccc2c(OCCN(C)C)n1`, the Potency result in experiment [1], in experiment [2], in [3], in [14], in experiment [15] and in experiment [4] was “inactive” each time. Besides, the Potency result in experiment [5], in experiment [16], in experiment [7], in [8], in [10] and in experiment [11] was “inactive” throughout. Moreover, the Potency entry in [18] and in experiment [13] was “inactive” throughout.

For the compound `O=C(O)c1cc(Br)c(O)c(Br)c1`, the Potency entry in experiment [1], in experiment [2], in experiment [3], in experiment [7], in experiment [8] and in [9] was “inactive” in each case. Also, the Potency entry in [17], in [10], in [11], in experiment [12], in experiment [18] and in experiment [13] was “inactive” in each case.

For `C=C[Si](OCC)(OCC)OCC`, the Potency entry in experiment [1], in [2], in [3], in experiment [14], in experiment [15] and in experiment [4] was “inactive” each time. For the same compound, the Potency entry in [5], in [6], in experiment [16], in experiment [7], in experiment [8] and in experiment [9] was “inactive” throughout. For the same compound, the Potency entry in experiment [17], in [10], in experiment [11], in [12], in experiment [18] and in [13] was “inactive” in each case.
